The source of these data is the supplement of paper PMC4166925.

± gives the standard deviation of the averaged measurements. Whole data set: some 33,000 sequences, median “E-score (dimensionless, -0.5 to 0.5)” near -0.046, cut for the highest 2% near 0.36. This excerpt belongs to a sample that is enriched for the highest values.
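Also: protein at 200 nM in PBS on universal double-stranded arrays.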

The subject of this assay is T1, SpTbr T-box DNA-binding domain (GST fusion).
T1 sequence: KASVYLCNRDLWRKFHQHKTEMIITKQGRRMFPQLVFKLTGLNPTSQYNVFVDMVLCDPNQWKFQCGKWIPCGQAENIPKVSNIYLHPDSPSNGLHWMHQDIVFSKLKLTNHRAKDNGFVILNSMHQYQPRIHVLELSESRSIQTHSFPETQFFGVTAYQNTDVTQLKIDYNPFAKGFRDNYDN
Kind of assay: PBM E-score of 8-mer (E-score (dimensionless, -0.5 to 0.5)); Tbr is Tbrain of the sea star Patiria miniata (Pm) or the sea urchin Strongylocentrotus purpuratus (Sp); higher = stronger binding preference. As to conditions: the construct has about 5 more residues each side. Here is the method:
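Universal protein-binding microarray (Agilent AMADID 016060, 60-bp probes with a 35-bp variable region) incubated with 200 nM GST-fused Strongylocentrotus purpuratus Tbr T-box DNA-binding domain (residues 362-554) in PBS pH 7.5. Scored for every ungapped 8-mer (given with its reverse complement) as E-score (range -0.5 to 0.5; >0.45 counts as bound) and Z-score of median probe intensity. Two replicate arrays (datasets 1 and 2).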
On to AAAGGTGG, for which the “PBM E-score of 8-mer” value is 0.0801 ± 0.026. TGCGCTAA: the “PBM E-score of 8-mer” value worked out at 0.191 ± 0.035. As for TATATCAA, the “PBM E-score of 8-mer” value was -0.174 ± 0.03. The figure for GAATCTTA is -0.197 ± 0.05; for CTGAAGCA it is -0.141 ± 0.0054; for CTCTGGGA it is 0.00265 ± 0.049.

Regarding ATCCAATG, the “PBM E-score of 8-mer” value stood at -0.108 ± 0.019. For CGCACCCA the value was 0.372 ± 0.029; for CACTCAAG, 0.106 ± 0.095. As for CGCAAGAC, the “PBM E-score of 8-mer” value was 0.07366 ± 4.2e-05. As for GACACCCA, the “PBM E-score of 8-mer” value was found to be 0.374 ± 0.032. As for ACACCTGC, the “PBM E-score of 8-mer” value stood at 0.4527 ± 0.0032. For CGCACCCG, the “PBM E-score of 8-mer” value was 0.267 ± 0.054.

Take ACAGGTGC: the “PBM E-score of 8-mer” value amounted to 0.436 ± 0.013. Consider AAGGGTAT, for which the “PBM E-score of 8-mer” value came to -0.121 ± 0.02. Turning to AATGAGGA, the “PBM E-score of 8-mer” value is -0.334 ± 0.058. In the case of AGACCTAT, the “PBM E-score of 8-mer” value is -0.142 ± 0.047. The figure for GTAGCTTA is -0.0295 ± 0.0053.

Consider CAGAGCTC, for which the “PBM E-score of 8-mer” value was -0.265 ± 0.01. Take ATGTGAGC: the “PBM E-score of 8-mer” value was found to be 0.06995 ± 0.00026.

On to ATGACGGA, for which the “PBM E-score of 8-mer” value was -0.139 ± 0.0034. Turning to AGGTGCCG, the “PBM E-score of 8-mer” value is 0.421 ± 0.0055.

TCGCGAAA: the “PBM E-score of 8-mer” value was determined as 0.403 ± 0.026.

Take AAGGGCCA: the “PBM E-score of 8-mer” value came to -0.259 ± 0.0051. On to GGCGTTAA, for which the “PBM E-score of 8-mer” value was 0.387 ± 0.0042. The figure for CGAGGTTA is 0.0218 ± 0.011; for CCTCGTTC it is 0.0141 ± 0.013; for CAGACCCA it is -0.0355 ± 0.018. As to GCGCGCGA, the “PBM E-score of 8-mer” value was 0.316 ± 0.041. For the sequence GATTTCAC, the “PBM E-score of 8-mer” value was 0.332 ± 0.023. In the case of GCGACACA, the “PBM E-score of 8-mer” value turned out to be 0.31 ± 0.0039.

For GCTGTTAC, the “PBM E-score of 8-mer” value was 0.0324 ± 0.031. In the case of CTCAAAAG, the “PBM E-score of 8-mer” value was -0.147 ± 0.012.

For the sequence CACTCACG, the “PBM E-score of 8-mer” value is 0.266 ± 0.052. In the case of TCACCCGA, the “PBM E-score of 8-mer” value worked out at 0.0108 ± 0.15. Regarding ACACTGTA, the “PBM E-score of 8-mer” value was 0.172 ± 0.036. Regarding ATGCCCGC, the “PBM E-score of 8-mer” value is 0.031 ± 0.012.

Take CGCTCACC: the “PBM E-score of 8-mer” value came out at 0.0959 ± 0.018. AAACCACT: the “PBM E-score of 8-mer” value turned out to be -0.258 ± 0.016. For the sequence CACGCCTA, the “PBM E-score of 8-mer” value is 0.375 ± 0.016. As for GCGTGAGA, the “PBM E-score of 8-mer” value was found to be 0.361 ± 0.03. As for ACGTGAGG, the “PBM E-score of 8-mer” value came to 0.196 ± 0.024. The figure for CGAAATCG is 0.2456 ± 0.0015.

TGTGAAAA: the “PBM E-score of 8-mer” value turned out to be 0.394 ± 0.048. With CTTCACGC, the “PBM E-score of 8-mer” value was found to be 0.409 ± 0.01. For GGATACAA the value was 0.0747 ± 0.011; for TAGTGAGA, 0.209 ± 0.089. In the case of CACCATAC, the “PBM E-score of 8-mer” value is -0.065 ± 0.011. Regarding AGTGTCAA, the “PBM E-score of 8-mer” value stood at 0.453 ± 0.0054.

For the sequence ATCCACAC, the “PBM E-score of 8-mer” value turned out to be 0.357 ± 0.0097. On to GAGTCGAC, for which the “PBM E-score of 8-mer” value stood at 0.107 ± 0.061. In the case of AGGCGTCA, the “PBM E-score of 8-mer” value was found to be 0.41 ± 0.005. Take GCTTGTCA: the “PBM E-score of 8-mer” value is 0.12044 ± 2.8e-05.

As to AGTTTCAT, the “PBM E-score of 8-mer” value came to -0.233 ± 0.01. Regarding AGTTCCAT, the “PBM E-score of 8-mer” value is 0.00979 ± 0.0044.

Regarding AGTGACGA, the “PBM E-score of 8-mer” value is 0.329 ± 0.029. Regarding TGGTGTAA, the “PBM E-score of 8-mer” value was 0.292 ± 0.059. Regarding CAAGGTAA, the “PBM E-score of 8-mer” value was -0.0662 ± 0.017. As to AAGCTATA, the “PBM E-score of 8-mer” value was -0.0728 ± 0.05.

With AATGCAGT, the “PBM E-score of 8-mer” value worked out at -0.188 ± 0.028. For AGGTGTAA the value was 0.475 ± 0.011. In the case of AACACTTC, the “PBM E-score of 8-mer” value was determined as 0.407 ± 0.0093. Consider ATCAACAT, for which the “PBM E-score of 8-mer” value is -0.111 ± 0.028. Take CTATAGAG: the “PBM E-score of 8-mer” value is -0.282 ± 0.072.

Regarding AGCGTGAT, the “PBM E-score of 8-mer” value is 0.28 ± 0.022. Turning to ACGTGTGC, the “PBM E-score of 8-mer” value was 0.253 ± 0.017. On to GAAGCCTA, for which the “PBM E-score of 8-mer” value is -0.182 ± 0.037. In the case of AACCACGG, the “PBM E-score of 8-mer” value was found to be 0.0188 ± 0.11. Consider TCGCACCA, for which the “PBM E-score of 8-mer” value was found to be 0.434 ± 0.023.

In the case of GGGTGCAA, the “PBM E-score of 8-mer” value is 0.271 ± 0.017.

As for CAGTGCGA, the “PBM E-score of 8-mer” value was found to be 0.386 ± 0.0039. TAGACAGA: the “PBM E-score of 8-mer” value is -0.0941 ± 0.02. Take CAGTGTAA: the “PBM E-score of 8-mer” value was 0.0331 ± 0.071. Take GTGCGTGA: the “PBM E-score of 8-mer” value was 0.316 ± 0.057.

For GGGTGGCA, the “PBM E-score of 8-mer” value is 0.288 ± 0.014. For GAGTGCGA the value was 0.411 ± 0.021.

As to AGAGGTGG, the “PBM E-score of 8-mer” value was 0.285 ± 0.031. As for AAATGGTA, the “PBM E-score of 8-mer” value is -0.152 ± 0.041. Consider AATCGCGA, for which the “PBM E-score of 8-mer” value amounted to 0.3847 ± 0.00013. Take AACACATG: the “PBM E-score of 8-mer” value was 0.336 ± 0.046. Regarding GGACACCC, the “PBM E-score of 8-mer” value amounted to 0.185 ± 0.023.

Take AGCACCTG: the “PBM E-score of 8-mer” value came to 0.398 ± 0.0042. As for CAAGGTGC, the “PBM E-score of 8-mer” value came to 0.421 ± 0.0087.

In the case of AAATGTGC, the “PBM E-score of 8-mer” value is 0.151 ± 0.076. For the sequence ATGTGCCC, the “PBM E-score of 8-mer” value was -0.0447 ± 0.038. For the sequence GAGACACA, the “PBM E-score of 8-mer” value came out at 0.15 ± 0.01.

On to TGCGTGAA, for which the “PBM E-score of 8-mer” value came to 0.3936 ± 0.0023.

Consider AAATCGTT, for which the “PBM E-score of 8-mer” value was -0.0755 ± 0.038. ATTAAGAC: the “PBM E-score of 8-mer” value was -0.0771 ± 0.015. The figure for ACCTCACC is 0.224 ± 0.017.

Take CGTTTTCC: the “PBM E-score of 8-mer” value is -0.282 ± 0.054. TATGTACA: the “PBM E-score of 8-mer” value came out at -0.174 ± 0.083. For the sequence CACGCCTC, the “PBM E-score of 8-mer” value worked out at 0.395 ± 0.032.

On to CGAGTTAA, for which the “PBM E-score of 8-mer” value was 0.193 ± 0.008. Consider GCCACCCA, for which the “PBM E-score of 8-mer” value was determined as 0.0264 ± 0.086. For GTTCACTA the value was -0.0482 ± 0.02. For ATATTGGC, the “PBM E-score of 8-mer” value was determined as 0.12 ± 0.019. In the case of ACACTTTG, the “PBM E-score of 8-mer” value stood at 0.379 ± 0.005. For ATTCTACA the value was -0.0365 ± 0.019. As for CTTTGCAA, the “PBM E-score of 8-mer” value worked out at 0.0361 ± 0.021. CTTTCAAA: the “PBM E-score of 8-mer” value is -0.203 ± 0.0062. As for ACGGTGAC, the “PBM E-score of 8-mer” value stood at 0.284 ± 0.0089.

As for GACACTCC, the “PBM E-score of 8-mer” value was determined as 0.316 ± 0.0096. On to CCAGCGGA, for which the “PBM E-score of 8-mer” value is -0.0913 ± 0.043. The figure for CTGACAAC is 0.259 ± 0.018; for AAGTCCCA it is -0.0384 ± 0.044; for TACCTACA it is -0.24 ± 0.016. For the sequence AGTCGCAG, the “PBM E-score of 8-mer” value is 0.0537 ± 0.061. For CCCTCACG, the “PBM E-score of 8-mer” value was 0.153 ± 0.063. For ACACTTGC the value was 0.4 ± 0.0054; for GAACACCC, 0.116 ± 0.0077; for AGGTGGCG, 0.401 ± 0.011.
